Assay results: PubChem BioAssay AID1159580 (chemical genetic matrix, 2015)
Values joined by “and” are separate entries in the source; they are usually repeats but may differ in a detail not shown here. Equal values may be shown once. Among all 5,500 compounds or so, about 2,000 (36%) were called active. Roughly 18% stayed inconclusive and do not appear here. Rule as the data show it: active = normalized growth mostly below about 0.91 (no sharp cut-off); inconclusive = no clear call, values can overlap the other calls; inactive = mostly above about 0.92. The list shows a part of the results.

Experiment: chemical genetic growth profiling, strain panel (AID 1159580);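 also: tested at 20 µM; growth read once vehicle control cultures reached saturation at 30 °C; 1 = growth at the plate median or of vehicle wells; lower values mean less growth of the strain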
Settings: S. cerevisiae deletion strains, growth OD
[1] = locus YAR019C, strain CDC15, stronger effect = lower value
[2] = locus YBL105C, strain PKC1, stronger effect = lower value
[3] = locus YBR135W, strain CKS1, stronger effect = lower value
[4] = locus YBR136W, strain MEC1, stronger effect = lower value
[5] = locus YBR160W, strain CDC28, stronger effect = lower value
[6] = locus YDL017W, strain CDC7, stronger effect = lower value
[7] = locus YDL028C, strain MPS1, stronger effect = lower value
[8] = locus YDL101C, strain DUN1, stronger effect = lower value
[9] = locus YDL108W, strain KIN28, stronger effect = lower value
[10] = locus YDL132W, strain cdc53, stronger effect = lower value
[11] = locus YDL214C, strain PRR2, stronger effect = lower value
[12] = locus YDR052C, strain DBF4, stronger effect = lower value
[13] = locus YDR054C, strain cdc34, stronger effect = lower value
[14] = locus YDR226W, strain ADK1, stronger effect = lower value
[15] = locus YDR477W, strain SNF1, stronger effect = lower value
[16] = locus YER123W, strain YCK3, stronger effect = lower value
[17] = locus YER133W, strain GLC7, stronger effect = lower value
[18] = locus YFL009W, strain cdc4, stronger effect = lower value
[19] = locus YFL029C, strain CAK1, stronger effect = lower value
[20] = locus YFR003C, strain YPI1, stronger effect = lower value
[21] = locus YFR019W, strain FAB1, stronger effect = lower value
[22] = locus YFR028C, strain CDC14, stronger effect = lower value
[23] = locus YGR040W, strain KSS1, stronger effect = lower value
[24] = locus YGR052W, strain FMP48, stronger effect = lower value
[25] = locus YGR092W, strain DBF2, stronger effect = lower value
[26] = locus YHR030C, strain SLT2, stronger effect = lower value
[27] = locus YHR079C, strain IRE1, stronger effect = lower value
[28] = locus YHR082C, strain KSP1, stronger effect = lower value
[29] = locus YHR205W, strain SCH9, stronger effect = lower value
[30] = locus YIL147C, strain SLN1, stronger effect = lower value
[31] = locus YJL095W, strain BCK1, stronger effect = lower value
[32] = locus YJL128C, strain PBS2, stronger effect = lower value
[33] = locus YJL157C, strain FAR1, stronger effect = lower value
[34] = locus YJR016C, strain ILV3, stronger effect = lower value
[35] = locus YJR066W, strain TOR1 (second series), stronger effect = lower value
[36] = locus YJR066W, strain TOR1, stronger effect = lower value
[37] = locus YKL048C, strain ELM1, stronger effect = lower value
[38] = locus YKL067W, strain YNK1, stronger effect = lower value
[39] = locus YKL101W, strain HSL1, stronger effect = lower value
[40] = locus YKL193C, strain SDS22, stronger effect = lower value
[41] = locus YKL203C, strain TOR2, stronger effect = lower value
[42] = locus YLR113W, strain HOG1, stronger effect = lower value
[43] = locus YLR133W, strain CKI1, stronger effect = lower value
[44] = locus YLR403W, strain SFP1, stronger effect = lower value
[45] = locus YML070W, strain DAK1, stronger effect = lower value
[46] = locus YMR001C, strain CDC5, stronger effect = lower value
[47] = locus YMR205C, strain PFK2 (second series), stronger effect = lower value
[48] = locus YMR277W, strain FCP1, stronger effect = lower value
[49] = locus YNL006W, strain LST8, stronger effect = lower value
[50] = locus YNL020C, strain ARK1, stronger effect = lower value
[51] = locus YNL161W, strain CBK1, stronger effect = lower value
[52] = locus YNL183C, strain NPR1, stronger effect = lower value
[53] = locus YNL207W, strain RIO2, stronger effect = lower value
[54] = locus YNL222W, strain SSU72, stronger effect = lower value
[55] = locus YNL307C, strain MCK1 (second series), stronger effect = lower value
[56] = locus YOL078W, strain AVO1, stronger effect = lower value
[57] = locus YOL136C, strain PFK27, stronger effect = lower value
[58] = locus YOR061W, strain CKA2, stronger effect = lower value
[59] = locus YOR119C, strain RIO1, stronger effect = lower value
[60] = locus YOR231W, strain MKK1, stronger effect = lower value
[61] = locus YOR329C, strain SCD5, stronger effect = lower value
[62] = locus YPL031C, strain PHO85, stronger effect = lower value
[63] = locus YPL153C, strain RAD53, stronger effect = lower value
[64] = locus YPL204W, strain HRR25, stronger effect = lower value
[65] = locus YPL209C, strain IPL1, stronger effect = lower value
[66] = locus YPL256C, strain CLN2, stronger effect = lower value
[67] = locus YPR025C, strain CCL1, stronger effect = lower value
[68] = locus YPR106W, strain ISR1, stronger effect = lower value
[69] = locus YPR111W, strain DBF20, stronger effect = lower value
[70] = strain NNK1, stronger effect = lower value
[71] = strain TSCII, stronger effect = lower value

Measured: normalized growth

O=[N+]([O-])c1ccc(NCc2ccc(Cl)c(Cl)c2)nc1
active: [26] 0.733 | [42] 0.657 | [66] 0.763
inactive: [1] 0.931 | [2] 0.936 | [3] 0.936 | [4] 0.944 | [5] 0.941 | [6] 0.946 | [7] 0.946 | [8] 0.925 | [9] 0.942 | [10] 0.919 | [11] 0.857 | [12] 0.953 | [13] 0.918 | [14] 0.937 | [15] 0.882 | [16] 0.862 | [17] 0.842 | [18] 0.923 | [19] 0.931 | [20] 0.944 | [21] 0.907 | [22] 0.917 | [23] 0.884 | [24] 0.861 | [25] 0.852 | [27] 0.78 | [28] 0.906 | [29] 0.81 | [30] 0.94 | [31] 0.774 | [32] 0.839 | [33] 0.883 | [34] 0.939 | [35] 0.892 | [36] 0.898 | [37] 0.913 | [38] 0.891 | [39] 0.875 | [40] 0.935 | [41] 0.948 | [43] 0.911 | [44] 0.865 | [45] 0.854 | [46] 0.938 | [47] 0.875 | [48] 0.932 | [49] 0.916 | [50] 0.893 | [51] 0.93 | [52] 0.934 | [53] 0.937 | [54] 0.927 | [55] 0.91 | [56] 0.926 | [57] 0.864 | [58] 0.884 | [59] 0.949 | [60] 0.87 | [61] 0.933 | [62] 0.88 | [63] 0.895 | [64] 0.869 | [65] 0.943 | [67] 0.93 | [68] 0.918 | [69] 0.909 | [70] 0.891 | [71] 0.93

O=C(OCCNc1ccc([N+](=O)[O-])cn1)c1ccc([N+](=O)[O-])o1
0.885 (inactive) and 0.148 (active): [26]
inactive: [1] 0.898 | [2] 0.927 | [3] 0.922 | [4] 0.919 | [5] 0.92 | [6] 0.932 | [7] 0.917 | [8] 0.947 and 0.908 | [9] 0.922 | locus YDL134C, strain PPH21, stronger effect = lower value 0.961 | [11] 0.742 | [13] 0.898 | locus YDR150W, strain NUM1, stronger effect = lower value 0.866 | [15] 0.829 | locus YEL061C, strain CIN8, stronger effect = lower value 0.931 | [16] 0.673 | [17] 0.771 | [18] 0.903 | [19] 0.894 | [20] 0.924 | [22] 0.91 | [23] 0.735 | [24] 0.735 | locus YGR229C, strain SMI1, stronger effect = lower value 0.979 | [27] 0.67 | [28] 0.914 | [29] 0.663 | [30] 0.931 | [31] 0.677 | [32] 0.895 | [33] 0.788 | [34] 0.942 | locus YJR043C, strain POL32, stronger effect = lower value 0.968 | [36] 0.78 | [39] 0.737 | [40] 0.899 | [41] 0.822 | locus YLR058C, strain SHM2 (second series), stronger effect = lower value 0.943 | [43] 0.813 | [44] 0.845 | locus YML094W, strain GIM5, stronger effect = lower value 0.896 | [46] 0.915 | [47] 0.884 | [48] 0.904 | locus YMR307W, strain GAS1, stronger effect = lower value 0.817 | [49] 0.933 | [50] 0.81 | locus YNL153C, strain GIM3, stronger effect = lower value 0.957 | [51] 0.902 | [52] 0.684 | [53] 0.9 | [54] 0.915 | locus YNL298W, strain CLA4 (second series), stronger effect = lower value 0.956 | [55] 0.709 | locus YOL006C, strain TOP1, stronger effect = lower value 0.831 | [56] 0.902 | [57] 0.697 | [58] 0.735 | [59] 0.838 | [61] 0.921 | [62] 0.814 | [64] 0.749 | [65] 0.921 | locus YPL241C, strain CIN2, stronger effect = lower value 0.931 | [67] 0.929 | [68] 0.945 | [69] 0.888 | locus YPR135W, strain CTF4, stronger effect = lower value 0.944 | [70] 0.913 | [71] 0.894
active: locus YAL013W, strain DEP1, stronger effect = lower value 0.848 | locus YBR229C, strain ROT2, stronger effect = lower value 0.816 | locus YCL061C, strain MRC1, stronger effect = lower value 0.86 | [10] 0.888 | [12] 0.81 | [14] 0.887 | [21] 0.583 | locus YGR078C, strain PAC10, stronger effect = lower value 0.786 | [25] 0.17 | locus YHR087W, strain rtc3, stronger effect = lower value 0.744 | locus YJL187C, strain SWE1, stronger effect = lower value 0.86 | [35] 0.391 | locus YJR075W, strain HOC1, stronger effect = lower value 0.795 | [37] 0.772 | [38] 0.708 | locus YLR039C, strain RIC1, stronger effect = lower value 0.449 | locus YLR085C, strain ARP6, stronger effect = lower value 0.727 | [42] 0.444 | locus YLR262C, strain YPT6, stronger effect = lower value 0.703 | [45] 0.609 | locus YMR219W, strain ESC1, stronger effect = lower value 0.809 | locus YMR263W, strain SAP30, stronger effect = lower value 0.827 | locus YNL322C, strain KRE1, stronger effect = lower value 0.913 | locus YNR030W, strain Alg12, stronger effect = lower value 0.776 | [60] 0.572 | locus YPL055C, strain LGE1, stronger effect = lower value 0.738 | [63] 0.351 | [66] 0.624
